# Assay outcomes (PubChem)
# D3 ag: D3 dopamine receptor (human) agonism; D3R DiscoveRx beta-arrestin cells, luminescence, 90 min; max activation, %; AID 652048; 410,000 compounds, 0.58% hits; in the data active = max activation above about 30%; also: 0% is about no effect
# Target sequence (P35462 whole entry, looked up): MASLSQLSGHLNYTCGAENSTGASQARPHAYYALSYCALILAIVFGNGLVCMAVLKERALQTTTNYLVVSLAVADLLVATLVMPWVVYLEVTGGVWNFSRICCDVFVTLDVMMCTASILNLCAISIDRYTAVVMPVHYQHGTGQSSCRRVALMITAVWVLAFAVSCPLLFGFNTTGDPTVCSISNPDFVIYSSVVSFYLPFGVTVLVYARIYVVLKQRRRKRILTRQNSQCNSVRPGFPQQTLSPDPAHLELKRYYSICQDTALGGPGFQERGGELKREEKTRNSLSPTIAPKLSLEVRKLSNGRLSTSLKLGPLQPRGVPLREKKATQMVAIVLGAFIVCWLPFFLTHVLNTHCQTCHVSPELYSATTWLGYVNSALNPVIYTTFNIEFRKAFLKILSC
#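 Cells at 1500/well, incubated overnight, then treated with pinned compounds (dopamine as control) for 90 min at 37 degrees C. DiscoveRx reagent added for 30 - 60 minutes at room temperature; luminescence read.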
# ClpP mod: qHTS Assay for Activators of ClpP. 340,000 compounds, 1.9% hits. Potency, µM (top dose mostly 57.5 µM), without a hit: top-dose activity change, negative = active. purified B. subtilis ClpP, FRET peptide cleavage, 20 min. ATP-dependent Clp protease proteolytic subunit (Bacillus subtilis (strain 168)), P80244; active = well fitted falling curve with a large enough effect; inconclusive = small, poorly fitted or top-dose-only effect; inactive = no such curve, though single readings can be large or run the other way; also: potency is read from the fitted curve at half-maximal effect; the source files actives as falling curves though it sought activators and does not explain the sign; nearly all actives have a fitted effect of over 65% in size
# Target sequence (P80244 whole entry, looked up): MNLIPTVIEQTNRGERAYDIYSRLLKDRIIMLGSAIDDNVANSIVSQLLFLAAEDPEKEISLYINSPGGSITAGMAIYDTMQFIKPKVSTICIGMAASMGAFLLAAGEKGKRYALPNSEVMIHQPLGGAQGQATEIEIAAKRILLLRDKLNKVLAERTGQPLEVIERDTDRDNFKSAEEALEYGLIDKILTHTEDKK
#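 FRET quenching reversal measured ClpP activation: 10 microg/mL B. subtilis ClpP at pH 8 with the FRET-FV decapeptide, read at 430 nm after 320 nm excitation. The 20-min minus 0-min signal was scaled between DMSO/no-enzyme wells and ADEP (5.8 microM final).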
# IL-1B inflam inh: blocks inflammasome-driven IL-1 beta release; THP-1 LPS/ATP IL-1B secretion, AlphaLISA, 16 h; stronger effect = lower value; activity change, % at 57.5 µM; 360,000 compounds, 4.7% hits; in the data active = activity change below about -50%; inconclusive = mostly about -30% to -49%; also: % is scaled to controls: 0 for no effect and ±100 for the full control effect
#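 THP-1 cells pretreated 1 hr with compounds (up to 57.5 uM final), then stimulated with LPS (250 ng/mL final) plus ATP (1.25 mM final); secreted IL-1B measured by AlphaLISA after 16 hr, decreased signal indicating inhibition.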
# DT40 TDP1 no CPT: qHTS for Inhibitors of human tyrosyl-DNA phosphodiesterase 1 (TDP1): qHTS in cells in absence of CPT; DT40 Tdp1-/- hTDP1 cells, no CPT, ATP luminescence, 48 h; Potency, µM (top dose mostly 46.2 µM), without a hit: at the top dose activity change, negative = growth inhibition, usual class: inhibitors; 420,000 compounds, 15% hits; AID 686978, 2013; also: potency is read from the fitted curve at half-maximal effect; % is scaled to controls: 0 for no effect and ±100 for the full control effect; nearly all actives have a fitted effect of over 55% in size
#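 Growth kinetics read by CellTiter-Glo luminescence after ≥48 hr at 37 °C. Cells: DT40 Tdp1-/- stably carrying human TDP1, 400 per well, compound exposure in the absence of CPT (DMSO vehicle).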
# DT40 TDP1 CPT: DT40-hTDP1 cell growth loss with CPT. AID 686979. 420,000 compounds, 12% hits. Potency, µM (series often up to 46.2 µM), inactives show top-dose activity change, negative = growth inhibition, hits mostly inhibitors. chicken DT40 Tdp1-/-;hTDP1 cells + 20 nM CPT, ATP luminescence, 48 h; also: potency is read from the fitted curve at half-maximal effect; % is scaled to controls: 0 for no effect and ±100 for the full control effect; nearly all actives have a fitted effect of over 55% in size
#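 Cell growth measured by CellTiter-Glo luminescence after a minimum 48 h, 37 C compound exposure with 20 nM CPT in Tdp1-knockout DT40 cells stably expressing hTDP1, seeded 400/well; qHTS titration format.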
# D3 antag: D3 dopamine receptor (human) antagonism | P35462 | D3R cells, DiscoveRx beta-arrestin luminescence, antagonist mode; stronger effect = lower value | max response, negative = inhibition, % | 360,000 compounds, 2.5% hits | AID 652054; in the data active = max response below about -50%; inconclusive = no clear call, values can overlap the other calls; also: % is scaled to controls: 0 for no effect and ±100 for the full control effect
#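 Cells expressing the human receptor were seeded at 1500 cells/well, incubated overnight at 37 degrees C in 5% CO2, then exposed to library compounds with dopamine controls for 90 minutes at 37 degrees C before luminescent detection.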
# An asterisk follows results filed as active; i = inactive; u = inconclusive; x = not tested or not shown; ! = a repeat was not active. An excerpt weighted towards active compounds, which were near 21% of everything screened. Unless noted, calls follow the shape of the dose curve; as a rule, active = well fitted inhibition curve with a large enough effect; inconclusive = small, poorly fitted or top-dose-only effect; inactive = flat fitted curve, though single readings scatter.
SMILES,D3 ag,ClpP mod,IL-1B inflam inh,DT40 TDP1 no CPT,DT40 TDP1 CPT,D3 antag
COc1cc(C2Oc3ccccc3C=C2[N+](=O)[O-])cc(OC)c1OC (stereo not drawn),0,-1%,-104*,2.6µM*,3.3µM*,-10
CO[C@@H]1CN(C)C(=O)c2ccc(NC(=O)C3CCC3)cc2OC[C@H](C)N(CC2CCCCC2)C[C@H]1C,0,-2%,u,u,u,8
CCN(CC)c1ccc(C(=O)OCC(=O)Nc2cccc(S(=O)(=O)NC3=NCCCCC3)c2)cc1,2,-15%,-7,18µM*,u,21
Cc1nc(N)nc(N)c1-c1ccc([N+](=O)[O-])cc1,5,1%,10,1.5µM*,u,-13
Cc1oc(=O)cc(OCc2ccccc2)c1C,0,4%,4,-28%,u,u
CC(C)C(=O)NC(=S)Nc1ccc(S(=O)(=O)N(C)Cc2ccccc2)cc1,-8,0%,19,18µM*,u,37
Cc1ccc(Cn2cc(CN3CC(N4CCN(Cc5ccccc5F)CC4)CS3(=O)=O)nn2)cc1 (stereo not drawn),1,-3%,-2,16µM*,u,6
CCCCc1ccc(S(=O)(=O)NCCc2ccncc2)cc1,-5,14%,18,12µM*,23µM*,0
CCOC(=O)N1CCN(C(=O)Nc2ccc3nc(C)sc3c2)CC1,-3,-19%,-1,0%,-12%,8
Cc1ccc(C23CC4CC(CC(C(=O)NC(C)C)(C4)C2)C3)cc1,1,-1%,-20,26µM*,u,10
COc1ccc2c(c1OC)C(=O)N(c1cccc(NC(C)=O)c1)C2,2,x,u,0%,24%,6
Cc1ccc(S(=O)(=O)N(C)C)cc1NC(=O)COC(=O)C1CCN(S(=O)(=O)c2cccs2)CC1,1,x,10,-5%,-25%,6
CCC(C)Sc1oc(-c2ccco2)nc1S(=O)(=O)c1ccc(Cl)cc1 (stereo not drawn),-6,-20%,x,u,18µM*,x
Cc1ccc(C)c(-c2ccc(=O)n(Cc3ccc(F)cc3Cl)n2)c1,4,-5%,-75*,u,18µM*!,24
CCOC(=O)COc1cc(N)c(Cl)cc1Cl,-8,x,-53*,-5%,-1%,u
Cc1cc(Nc2ccc(Cl)cc2)nc(N)n1,7,-1%,22,u,u,20
COc1cccc(CNc2ncnc3nc[nH]c23)c1,x,-1%,x,u,u,x
Cc1ccc(Cl)c(OCC(=O)OCC(=O)c2ccc[nH]2)c1,4,-24%,-2,-10%,u,26
CCOc1ccc(C(=O)Nc2cc(-c3nc4ccccc4o3)ccc2C)cc1Cl,-6,-23%,x,-6%,-12%,x
COC1OC2COC(c3ccccc3)OC2C(OC(C)=O)C1OC(C)=O (stereo not drawn),3,u,19,4%,0%,9
CN(C)c1ccc(/C=C/c2c(Cl)cnc3ccccc23)cc1,x,1%,x,11µM*,11µM*,x
O=C(NC1CCCCC1)c1nc(C2CCNCC2)oc1-c1ccccc1,-2,-2%,-66*,u,u,11
CCN(C(=O)COc1cc(=O)n(CC)c2ccccc12)c1cccc(Cl)c1,3,-3%,-13,u,15µM*,-7
Cc1[nH]c2ccccc2c1CN1CCC(CO)(Cc2ccccc2)CC1,-16,-2%,-16,u,13µM*,-11
S=C(NCCc1ccccc1)Nc1ccc(Cl)cc1,-7,2%,0,4.6µM*,21µM*,-15
SMILES,D3 ag,ClpP mod,IL-1B inflam inh,DT40 TDP1 no CPT,DT40 TDP1 CPT,D3 antag
COc1ccc(OCC(=O)c2c(O)c3ccccc3oc2=O)cc1,14,-9%,18,-26%,u,-114*
COc1cc2c(cc1NC(=O)C(C)Oc1ccccc1)oc1ccccc12 (stereo not drawn),6,4%,x,u,15µM*,x
CCOc1ccc(S(=O)(=O)Nc2ccc(C(=O)NCC(c3ccccc3)N(C)C)cc2)cc1 (stereo not drawn),-32,-3%,0,3%,0%,-29
CN(C(=O)CSc1nc2ccc(NC(=O)c3cccs3)cc2s1)c1ccccc1,4,u,x,16µM*,23µM*,x
CC(C)(C)NC(=O)N1CCN(c2ncccc2C(F)(F)F)CC1,-20,0%,24,-18%,-6%,u
O=C1c2c(Cl)c(Cl)c(Cl)c(Cl)c2C(=O)N1c1nccs1,-1,-1%,28,u,u,-11
CC1CCC2(CC1)NC(=O)N(NC(=O)c1cc3ccccc3o1)C2=O (stereo not drawn),-6,0%,0,23%,-15%,11
COc1ccc(C(C)(C)C)cc1NC(=O)c1ccccc1-n1cnnn1,-13,-1%,18,u,-20%,-19
Cc1nn(-c2ccccc2)c(C)c1/C=N/NC(=O)c1cc(-c2ccc(Br)s2)[nH]n1,8,-2%,44,4.6µM*,2.9µM*,5
CC(CCc1ccccc1)NC(=O)c1nnc(Cc2ccc(Cl)cc2)o1 (stereo not drawn),-7,0%,-59*,u,29µM*,-25
CC(CCc1ccccc1)NC(=O)CN1CCN(c2ccc(O)cc2)CC1 (stereo not drawn),-12,1%,8,u,u,10
COCCNC(=O)c1ccc(CS(=O)(=O)c2ccccc2)o1,4,1%,10,16µM*,18µM*,2
O=C(O)c1ccccc1C(=O)NC1CCCCNC1=O (stereo not drawn),12,x,7,-7%,3%,47
CCOn1c(=O)c(-c2cccc3ccccc23)[n+]([O-])c2ccccc21,5,x,-13,-4%,13%,8
COCC(=O)N1CCC2(CC1)CN(Cc1ccccc1OC)C2,x,x,x,u,-86%,x
CCN1CCN(Cc2ccc(NC(=O)c3cc(NC(=O)c4cncc(-c5ccc(C#N)cc5)c4)cc(OC)c3)cc2C(F)(F)F)CC1,0,u,-59*,2.6µM*,2.3µM*,-21
CCN(CC)C(=O)c1ccc2c(c1)N(Cc1c(F)cccc1Cl)C(=O)c1ccccc1S2,6,1%,x,u,u,x
O=C(c1cnc(N2CCOCC2)c2ccccc12)N1CCN(c2ccc(F)cc2)CC1,13,-9%,x,u,15µM*,x
C=CCNC(=S)Nc1ccccc1-c1nnc2n1CCCCC2,2,x,15,-3%,2%,-6
